# Screening data as filed in PubChem.
# HT1080-NT tox: kills 2HG-producing HT-1080-NT fibrosarcoma cells; HT-1080-NT fibrosarcoma viability, CellTiter-Glo ATP luminescence, 48 h; 360,000 tested, 1.6% active; Potency, µM (doses to about 46.1 µM), hits mostly cytotoxic; AID 686970;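 also: NT is the 2HG producing partner of a matched IDH1 knockdown line; nearly all actives have a fitted effect of over 55% in size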
#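 HT-1080-NT fibrosarcoma cells (2HG-overproducing), 750 cells/well in RPMI with 5% FBS, dosed after 2 h and incubated 48 h at 37C. CellTiter-Glo luminescence normalized to DMSO and no-cell wells; concentration-response curves fitted and classed.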
# HT1080 IDH1KD tx: toxicity to HT-1080 IDH1 knockdown cells (counter line). HT-1080 IDH1 knockdown viability, ATP luminescence, 48 h. 360,000 tested, 2% active. Potency, µM (top dose mostly 46.1 µM), actives largely listed as cytotoxic
#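 % activity derives from luminescence (CellTiter-Glo), normalised to DMSO and no-cell wells. HT-1080-IDH1KD cells, 750/well, had 48 h compound exposure at 37 °C.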
# TDP1 cell noCPT: qHTS for Inhibitors of human tyrosyl-DNA phosphodiesterase 1 (TDP1): qHTS in cells in absence of CPT | Potency, µM (highest dose often 46.2 µM), hits mostly inhibitors | DT40 Tdp1-/- hTDP1 cells, no CPT, ATP luminescence, 48 h | AID 686978, 2013 | 420,000 tested, 15% active; also: nearly all actives have a fitted effect of over 55% in size
#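 Stably hTDP1-transfected Tdp1-null chicken DT40 cells were treated with library compounds minus camptothecin and grown for at least 48 hr at 37 °C, after which cellular ATP was quantified by luminescence.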
# DT40 TDP1 CPT: DT40-hTDP1 cell growth loss with CPT | chicken DT40 Tdp1-/-;hTDP1 cells + 20 nM CPT, ATP luminescence, 48 h | Potency, µM (top dose mostly 46.2 µM), hits mostly inhibitors | 420,000 tested, 12% active; also: nearly all actives have a fitted effect of over 55% in size
#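 Cell growth measured by CellTiter-Glo luminescence after a minimum 48 h, 37 C compound exposure with 20 nM CPT in Tdp1-knockout DT40 cells stably expressing hTDP1, seeded 400/well; qHTS titration format.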
# IL-1B inflam inh: inflammasome signaling inhibition, IL-1 beta readout | THP-1 LPS/ATP IL-1B secretion, AlphaLISA, 16 h; hits give low values | activity change, % at 57.5 µM | 360,000 tested, 4.7% active; in the data active = activity change below about -50%; inconclusive = mostly about -30% to -49%
#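 THP-1 cells pretreated 1 hr with compounds (up to 57.5 uM final), then stimulated with LPS (250 ng/mL final) plus ATP (1.25 mM final); secreted IL-1B measured by AlphaLISA after 16 hr, decreased signal indicating inhibition.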
# uPA surface inh: cell surface uPA generation inhibition | Potency, µM (series often up to 38.3 µM), usual class: inhibitors | 330,000 tested, 0.31% active | cell surface uPA generation assay, qHTS | AID 540303; active = well fitted inhibition curve with a large enough effect; inconclusive = small, poorly fitted or top-dose-only effect; inactive = no such curve, though single readings can be large or run the other way; tested in mouse RAW 264.7 cells; also: nearly all actives have a fitted effect of over 55% in size
# Hits are given with their value; n = inactive; u = inconclusive; x = no result given; [ ] = another dose, or the depositor's remark. Sampled rows, rich in hits. Any-hit rate of the full collection: about 19%. Unless noted, calls follow the shape of the dose curve; as a rule, active = well fitted curve in the direction sought with a large enough effect; inconclusive = small, poorly fitted or top-dose-only effect, or another doubt; inactive = no such curve, though single readings can be large; an effect the other way counts as inactive or inconclusive.
SMILES,HT1080-NT tox,HT1080 IDH1KD tx,TDP1 cell noCPT,DT40 TDP1 CPT,IL-1B inflam inh,uPA surface inh
Cc1ccc(C(=O)Nc2ccccc2C(=O)N2CCCC(C)C2)cc1 (configuration not stated),n,n,n,n,n,n
O=S(=O)(NCCc1nnc2ccc(SCc3cccc(Cl)c3)nn12)c1ccccc1,x,x,18.4µM,14.6µM,x,x
COc1ccc(NC(=O)CN(C)C(=O)c2cccc(S(=O)(=O)N3CCCc4ccccc43)c2)cc1,n,n,n,10µM,n,n
Cc1ccccc1CNC(=O)CCC(=O)N1CCOc2ccc(Cl)cc21,n,n,n,n,n,n
COc1cccc(/C=C2/C(=O)NN(c3ccc(F)cc3)C2=O)c1,n,n,n,u,n,n
COC(=O)C1=CN(c2ccc(F)cc2)C=C(C(=O)OC)C1c1ccc(O)cc1,n,u,16µM,n,u,n
CCn1c2ccccc2c2cc(NC(=O)COc3cc(C)ccc3C)ccc21,x,x,9.2µM,u,x,x
CC(C)(C)c1cc(-n2ccnc2)n2ncc(-c3ccc(Cl)cc3)c2n1,n,n,u,u,n,n
Cc1ccc(CCNC(=O)C23CN(Cc4ccccc4)CC2C(c2ccc([N+](=O)[O-])cc2)=NO3)cc1 (configuration not stated),n,n,u,21µM,u,n
O=C(Nc1ccc(/C=C/c2ccc(NC(=O)c3cc(S(=O)(=O)O)c4cccnc4c3O)cc2S(=O)(=O)O)c(S(=O)(=O)O)c1)c1cc(S(=O)(=O)O)c2cccnc2c1O,x,x,n,n,x,x
COc1cccc(CNC(=O)CCl)c1,n,n,n,n,n,n
Cc1ccc(NNc2c(C)nc3ccccc3nc2=O)cc1,n,n,n,n,u,n
Cc1cc(=O)n(CC(=O)NC(C)c2ccccc2)c2c1c(C)nn2C (configuration not stated),x,x,8.2µM,15µM,x,x
Cn1cc(/C=C2\SC(=O)N(c3ccc(O)cc3)C2=O)c2ccccc21,u,u,16.4µM,u,u,n
Cc1csc(NC(=O)c2ccco2)n1,n,n,n,n,n,n
Cn1nc(-c2ccccc2F)c2cc(C(=O)N3CCN(c4ccccc4F)CC3)sc21,x,x,7.3µM,4.1µM,x,x
CCOc1ccc(N(C(C)C(=O)N2CCOCC2)S(C)(=O)=O)cc1 (configuration not stated),n,n,n,n,n,n
COc1ccccc1CN(C)C(=O)c1cccc(S(=O)(=O)N2CCCc3ccccc32)c1,n,n,12µM,u,n,n
O=C(CSc1nc2ccccc2c(=O)n1CCCN1CCOCC1)Nc1ccc(Br)cc1,u,13µM,u,u,n,n
C=CCn1c(SCC(=O)c2ccc(OC)cc2)nnc1-c1cc2cccc(OC)c2o1,n,n,u,n,n,n
CCOC(=O)c1nn(-c2ccc(OCC)cc2)c2nc(-c3ccco3)c(C#N)c(=O)n12,n,n,23µM,u,n,n
CCOc1ccccc1NC(=O)Cn1ncc2c([nH]c3ccccc32)c1=O,x,x,n,n,x,x
CCn1c(SCC(=O)N2CCCC2)nc2ccccc2c1=O,n,n,n,n,n,x
Cc1sc(N/N=C/c2ccco2)nc1-c1ccccc1,n,n,23µM,u,n,n
Cc1cc(C)cc(NC(=O)CCCn2c(=O)c3cccn3c3ccccc32)c1,x,x,n,n,x,x
SMILES,HT1080-NT tox,HT1080 IDH1KD tx,TDP1 cell noCPT,DT40 TDP1 CPT,IL-1B inflam inh,uPA surface inh
Cc1c2cnn(CC(=O)NCCCN3CC(C)CC(C)C3)c(=O)c2c(C)n1Cc1ccccc1Cl (configuration not stated),u,u,u,u,-58.2,n
COc1ccc2c(C(=O)c3ccc(Cl)cc3)n(CCCC(N)=O)[n+]([O-])c2c1,n,n,n,n,n,n
O=C(NCc1ccccc1CN1CCCC1)c1cc2cc(Cl)ccc2o1,n,n,u,18µM,n,n
CCN(CC)S(=O)(=O)c1ccc(Cl)c(NC(=O)COC(=O)c2c(C)noc2C)c1,n,n,21µM,u,n,n
CCOc1cc(/C=N/n2cnnc2)ccc1O,n,n,n,n,n,n
CS(=O)(=O)N1N=C(c2cccs2)CC1c1ccccc1 (configuration not stated),n,n,n,n,n,n
CC(C)(C)c1cc(NC(=O)C2(C)CCN2C(=O)C2(c3ccccc3)CCCC2)no1 (configuration not stated),n,n,14.6µM,14.6µM,n,x
c1ccc(-c2nc(SCC3CCCCO3)n[nH]2)cc1 (configuration not stated),x,x,u,n,x,x
Cc1ccc(C(=O)NCCN2C3=NC[C@H](Cc4ccc(O)cc4)N3C[C@H]2Cc2ccc(O)cc2)cc1Br,n,n,16µM,u,n,n
Cc1ccc(O)c(C2=Nc3ccccc3N=C(c3ccco3)C2)c1,u,u,13µM,u,n,n
O=C(NC1CCCCC1)c1cccnc1Sc1ccccc1,n,n,n,n,n,n
COc1ccc(NC(=O)CN(C)C(=O)c2ccccc2OCC(=O)Nc2cccc(C(F)(F)F)c2)cc1,n,n,u,u,n,n
Cn1c(SCc2ccc(F)cc2)nc2ccc(C(=O)NCc3cccc(Cl)c3)cc21,x,x,u,16.4µM,x,x
COc1cc(/C=C/C(=O)c2ccc(NS(=O)(=O)c3ccc(C)cc3)cc2)cc(OC)c1O,u,u,u,u,-103,n
O=C(Nc1nnc([C@H]2C[C@H](O)[C@@H](CO)O2)s1)NC1CCCCC1,n,n,n,n,n,x
O=C(/C=C/c1cccc(F)c1)Nc1ccc(S(=O)(=O)N2CCOCC2)cc1,n,n,u,u,n,n
COc1ccc(-n2c(SCc3ccccc3F)nc3c([nH]c4ccccc43)c2=O)cc1OC,x,x,16µM,26µM,x,x
O=C(Nc1ccc(Cl)c(Cl)c1)Nc1cc(C(=O)N2CCOCC2)ccc1N1CCCCC1,n,n,u,u,n,n
O=C1C(C2=C(O)c3ccccc3C2=O)=Nc2ccccc21,n,u,15µM,10µM,-93,n
CCOc1cc(C(N)=O)cc(Br)c1OC,n,n,16.4µM,23.1µM,n,n
CCOC(=O)c1c(-c2ncc(C(F)(F)F)cc2Cl)noc1C,n,n,n,n,n,n
